# From PubChem BioAssay
# Hits are enriched below; roughly 6% of the tested compounds scored in any of these assays.
# D1 potentiator = Potentiators of Human D1 Dopamine Receptor: qHTS; 360,000 tested, 0.036% active; AID 504651, 2011; D(1A) dopamine receptor (Homo sapiens), P21728; potentiation, % at 10 µM; HEK293 TREx D1 cells, calcium flux, dopamine EC20 potentiation; in the data active = potentiation above about 30%
# Target sequence (P21728 whole entry, looked up): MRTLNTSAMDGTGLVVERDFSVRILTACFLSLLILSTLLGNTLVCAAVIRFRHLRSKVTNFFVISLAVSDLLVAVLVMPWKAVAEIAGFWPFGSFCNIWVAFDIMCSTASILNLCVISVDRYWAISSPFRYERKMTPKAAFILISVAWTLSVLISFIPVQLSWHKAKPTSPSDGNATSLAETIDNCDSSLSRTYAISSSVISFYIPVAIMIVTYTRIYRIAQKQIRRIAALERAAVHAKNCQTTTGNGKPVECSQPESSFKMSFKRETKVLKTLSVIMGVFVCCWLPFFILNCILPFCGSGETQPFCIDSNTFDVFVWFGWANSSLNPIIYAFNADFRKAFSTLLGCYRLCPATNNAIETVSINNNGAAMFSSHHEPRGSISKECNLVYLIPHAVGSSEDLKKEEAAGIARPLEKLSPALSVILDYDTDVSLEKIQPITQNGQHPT
# Chronic BCR inh = qHTS Assay to Find Inhibitors of Chronic Active B-Cell Receptor Signaling | ABC-DLBCL IkBa-CBG/CBR reporter, luminescence ratio, 4 h | Potency, µM (doses to about 46.1 µM), hits mostly inhibitors | 340,000 tested, 0.05% active | AID 493014, 2011; active = well fitted inhibition curve with a large enough effect in the signal ratio, with a control signal flat, not every such curve was filed as active; inconclusive = small, poorly fitted or top-dose-only effect, or effect the other way, or a change in a side signal; the % refers to the signal ratio
#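 Doxycycline induced both beetle luciferases in TMD8 lymphoma cells; IKK-driven degradation limits the IkappaBalpha-fused green signal, while red luminescence normalises for cell number and nonspecific effects. Compounds tested up to 46 uM, 4 hrs.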
# D1 ag = Allosteric Agonists of the Human D1 Dopamine Receptor: qHTS; HEK293 T-REx D1 cells, calcium flux, agonist mode; activation, % at 2 µM; 360,000 tested, 1% active; AID 504660, 2011; in the data active = activation above about 30%
#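 Tetracycline-induced HEK293 TREx D1 cells, force-coupled to calcium signalling, were dye-loaded with a no-wash calcium kit. Compound was pin-added after a 10 s baseline. Fluorescence was read kinetically at 1 cycle/s for 180 s, with calcium rises flagged as agonism.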
# D3 antag = qHTS of D3 Dopamine Receptor Antagonist: qHTS | D(3) dopamine receptor (Homo sapiens), P35462 | D3R cells, DiscoveRx beta-arrestin luminescence, antagonist mode; hits give low values | max response, negative = inhibition, % | 360,000 tested, 2.5% active | AID 652054, 2013; in the data active = max response below about -50%; inconclusive = no clear call, values can overlap the other calls
#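 Cells plated overnight at 1500 cells/well, then exposed to library compounds with dopamine controls for 90 minutes at 37 degrees C. DiscoveRx reagent added for 30–60 minutes at room temperature; luminescence read, quantitative HTS format.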
# D1 antagonist = Antagonist of Human D 1 Dopamine Receptor: qHTS; activity change, negative = inhibition, % at 10 µM; D(1A) dopamine receptor (Homo sapiens), P21728; 360,000 tested, 3.2% active; HEK293 TREx D1 cells, calcium flux, dopamine EC80; hits give low values; in the data active = activity change below about -30%
#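 After overnight tetracycline induction at 30 C, force-coupled D1 HEK293 cells took up a no-wash calcium dye at room temperature. Compounds were added and monitored 180 s, and the response to EC80 dopamine was then recorded.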
# D3 ag = qHTS of D3 Dopamine Receptor Agonist: qHTS | 410,000 tested, 0.58% active | D3R DiscoveRx beta-arrestin cells, luminescence, 90 min | max activation, %; in the data active = max activation above about 30%
#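 Agonist-mode cell screen: cells plated at 1500/well and incubated overnight at 37 °C, then exposed to library compounds for 90 min at 37 °C. Detection reagent was added for 30–60 min at room temperature, and luminescence was read.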
# Numbers stand for hits; n = inactive; u = inconclusive; x = no result shown; ! = not confirmed by another sample.
SMILES,D1 potentiator,Chronic BCR inh,D1 ag,D3 antag,D1 antagonist,D3 ag
O=C(CN1C2CCCC1CC(NC(=O)c1ccccc1)C2)Nc1ccccc1 (stereo not given),n,n,n,n,-53,n
CCOC(=O)C1(Cc2ccccc2)CCN(Cc2cnn(C(C)C)c2)CC1,n,n,n,n,n,n
Cc1ccc(-c2nnc(Nc3ccc4c(c3)OCO4)c3ccccc23)cc1S(=O)(=O)NCCO,n,u,n,n,-34,n
C/C(=C(\CCO)SS/C(CCO)=C(\C)N(C=O)Cc1cnc(C)nc1N)N(C=O)Cc1cnc(C)nc1N,x,x,x,x,x,n
O=C(c1ccco1)N1CCN(Cc2ccc(Br)cc2)CC1,n,n,n,n,n,33
CN1CCN(c2ccc(S(=O)(=O)N3CCCCC3)cc2NC(=O)Cc2ccc(Cl)cc2)CC1,n,n,91,u,n,n
CCOC(=O)C1CCCN(C(=O)c2cc3nc(-c4ccc5c(c4)OCO5)cc(C(F)(F)F)n3n2)C1 (stereo not given),n,n,n,n,n,120
c1ccc2c(c1)ncn2CCN1CCCCC1,n,n,n,n,-71,n
Cc1ccc(NC(=O)CCn2c(=O)c3cccn3c3ccccc32)cc1C,n,n,n,n,-37!,n
Cc1cccc(C)c1NC(=O)c1cccc(N2C(=O)C3CCC(C)CC3C2=O)c1 (stereo not given),n,n,n,n,n,n
Cc1ccccc1CCNC(=O)c1ccc2c(c1)c(C)c(C)n2C,n,x,n,x,n,n
C=CS(=O)(=O)c1sc(Cl)c(N2CCOCC2)c1[N+](=O)[O-],n,u,n,-72.4,n,n
CN(CC(=O)Nc1ccc(Br)cc1)S(=O)(=O)c1cccc2nsnc12,n,x,n,x,n,n
CCOC(=O)c1c(C)nsc1NC(=O)C1(C)CCN1C(=O)CC (stereo not given),x,x,x,n,x,n
O=C(c1cc2ccccc2cc1OCC(O)CN1CCCCC1)N1CCCCC1 (stereo not given),n,n,n,-85,n,n
COCC#Cc1ccc2c(c1)O[C@@H](CN(C)C(=O)Nc1ccc(OC)cc1)[C@H](C)CN([C@H](C)CO)S2(=O)=O,x,x,x,n,x,n
COc1ccc(C2c3[nH]c4ccc(OC)cc4c3CCN2C(=O)Nc2ccccc2)cc1 (stereo not given),n,x,n,x,n,n
COc1cccc(N2C(N)=NC(N)=NC2(C)C)c1,n,n,n,n,-54,n
COc1cc(N2CCCC2)c(OC)cc1/C=c1/sc2nc3ccccc3n2c1=O,n,n,47,x,n,x
CCOc1ccc2nc(/N=C/c3nc(-c4ccc(Br)cc4)oc3O)sc2c1,n,n,37,n,n,n
Cc1ccc(C)c(N2CCN(CCCc3ccccc3)CC2)c1,n,n,n,-65,n,n
CCOc1ccc(S(=O)(=O)N(CC(=O)Nc2ccc(OC)c(Cl)c2)c2ccccc2)cc1,n,x,n,x,n,n
Cc1nc2c3cccnc3nn2c(C)c1CCC(=O)NCc1ccccc1Cl,n,x,n,x,n,n
ONC(=Nc1cccc(C(F)(F)F)c1)c1cccnc1,n,n,n,-63,n,n
CCN(CC)c1ccc(/C=c2/sc3nnc(-c4ccccc4C)n3c2=O)cc1,n,n,31,n,n,n
SMILES,D1 potentiator,Chronic BCR inh,D1 ag,D3 antag,D1 antagonist,D3 ag
CC(C)NC(=O)C1(C)CCN1Cc1cccc(C#N)c1 (stereo not given),x,x,x,n,x,n
CCOC(=O)c1c(-c2ccc(OC)cc2)csc1/N=C/C1C(=O)CCCC1=O,n,n,n,n,-47,n
Cn1c(=O)c2cc(S(=O)(=O)NC(Cc3ccccc3)C(=O)NCC3CCCO3)ccc2n(C)c1=O (stereo not given),n,n,n,n,-39,n
COc1ccc(C2C(C(=O)c3ccco3)=C(O)C(=O)N2c2nnc(C)s2)cc1 (stereo not given),n,n,n,n,n,n
S=c1[nH]nc(-c2ccccn2)n1/N=C/c1ccccc1,n,n,n,-52,n,n
Cn1c(C(=O)NCCN2CCOCC2)cc2sccc21,n,n,n,-63,n,n
O=C(Nc1ccc(-c2nc3ccccc3s2)c(OC(=O)c2ccccc2)c1)c1ccccc1,n,u,n,n,n,n
CC(C)C1COC(c2cccn2Cc2ccccc2Cl)=N1 (stereo not given),n,n,n,n,-38,n
Cc1ccc(OCc2cc(C(=O)NCc3cn4ccccc4n3)no2)cc1C,n,u,n,n,n,n
O=C(NCCC(=O)N1CCN(Cc2c(F)cccc2Cl)CC1)c1ccc(Cl)cc1,n,n,n,n,n,64.6
N#CC1=C(N)S[C@@H](C(=O)c2ccc(F)cc2)[C@@H]1c1cccs1,n,n,n,n,-43.3,n
O=C(CN1CCOCC1)Nc1cccc(C(F)(F)F)c1,x,x,x,n,x,n
C=C1C(=C/C=C2\CCC[C@]3(C)[C@@H]([C@H](C)/C=C/[C@H](C)C(C)C)CC[C@@H]23)C[C@@H](O)C[C@@H]1O,x,x,x,x,x,n
COc1ccc(Cn2c(C)nc3ccc([N+](=O)[O-])cc3c2=O)cc1,n,n,n,n,-30,n
CCCCc1cc2c(=O)c(C(=O)OC)c[nH]c2cc1OCc1ccccc1,x,x,x,x,x,n
O=C1NC(=O)C(Cc2ccc(Cl)cc2)(c2ccccc2)N1 (stereo not given),x,x,x,n,x,n
O=C(NCc1ccccc1)c1ccc2oc(=O)n(Cc3ccccc3)c2c1,n,x,n,x,n,n
COc1ccc(N=Cc2cc(Cc3ccccc3Cl)cc([N+](=O)[O-])c2O)cc1OC,n,n,n,-96,n,n
Cc1ccccc1NC1c2ccccc2C(=O)N1Cc1ccco1 (stereo not given),x,n,n,n,n,n
Cc1ccccc1N1C(=O)C(Cl)=C(N2CCOCC2)C1=O,n,n,n,n,-45,n
Cc1nc([N+](=O)[O-])cn1Cc1cccc([N+](=O)[O-])c1,n,n,n,n,-31,n
COc1ccc(NC(=O)C2(C)Cc3c(-c4ccc(N(C)C)cc4)ccnc3O2)cc1OC (stereo not given),x,x,x,n,x,n
